Records with an inconclusive call do not appear. Activity calls are given as the source filed them. How the source made its calls: active means hit-call score of the fitted dose curve at least 0.9, where 1 is the maximum; inconclusive means response in the unintended direction; inactive means score below 0.9.
Test: ATG_XTT_Cytotoxicity: Cytotoxicity Assessment in the Attagene TRANS-FACTORIAL HepG2 Assay (AID 2283584)
In short: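 HepG2 cells transiently transfected with GAL4-UAS multiple reporter units, dosed 24 h; cytotoxicity read by XTT as loss of signal versus DMSO baseline.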

Compound	outcome
CCC(C)(C)C1CCCCC1OC(C)=O (configuration not stated)	inactive
CCC(CC)C(=O)O	inactive
C=CC(=O)OCC(Br)CBr (configuration not stated)	inactive
COC(=O)c1sccc1S(N)(=O)=O	inactive
CCCCCCCCCCCCCCCC(=O)OCC	inactive
CCOc1nc(F)cc2nc(S(=O)(=O)Nc3c(Cl)cccc3C(=O)OC)nn12	inactive
Cc1ccccc1C	inactive
CC1(C)S[C@@H]2[C@H](NC(=O)COc3ccccc3)C(=O)N2[C@H]1C(=O)O	inactive
C=CCCCCCCCCC(=O)OCCCC	inactive
CC(C)(C)C(=O)C=Cc1ccc(Cl)cc1	inactive
CC(C)c1ccc(C=O)cc1	inactive
CC(C)CCCCCOC(=O)CCS	inactive
c1cc(C(c2ccc(OCC3CO3)cc2)C(c2ccc(OCC3CO3)cc2)c2ccc(OCC3CO3)cc2)ccc1OCC1CO1 (configuration not stated)	inactive
CCCCCCOC(=O)C(C)CC (configuration not stated)	inactive
CC(C)(C)c1n[nH]c(=O)n(N)c1=O	inactive
CCO[Si](CCCN=C=O)(OCC)OCC	inactive
CC(C)=CC1CC(C)CCO1 (configuration not stated)	inactive
Cc1cc(C)c(C)c(O)c1	inactive
CCOC(=O)[C@H](C)O	inactive
Cn1c(=O)[nH]c2ncn(C)c2c1=O	inactive
O=S(=O)(O)c1ccc2cc(O)c(S(=O)(=O)O)cc2c1	inactive

Compound	outcome
O=c1c2ccccc2oc2ccccc12	inactive
Clc1nc2ccccc2s1	inactive
COc1ccc(-c2coc3cc(O)ccc3c2=O)cc1	inactive
c1ccc(CNCc2ccccc2)cc1	inactive
COC(=O)c1ccccc1OC	inactive
CC1(C)O[C@@H]2C[C@H]3[C@@H]4C[C@H](F)C5=CC(=O)C=C[C@]5(C)[C@@]4(F)[C@@H](O)C[C@]3(C)[C@]2(C(=O)CO)O1	inactive
Nc1ccc2cc3ccccc3cc2c1	inactive
COc1c2ccoc2cc2oc(=O)ccc12	inactive
O=C1CCC(=O)N1Cl	inactive
C=C(C)CCO	inactive
CCCCCC(C)O (configuration not stated)	inactive
C(=CC=Nc1ccccc1)C=CNc1ccccc1	inactive
CC[C@H]1OC(=O)[C@H](C)[C@@H](O[C@H]2C[C@@](C)(OC)[C@@H](O)[C@H](C)O2)[C@H](C)[C@@H](O[C@@H]2O[C@H](C)C[C@H](N(C)C)[C@H]2O)[C@](C)(O)C[C@@H](C)C(=NOCOCCOC)[C@H](C)[C@@H](O)[C@]1(C)O	inactive
Cc1ccc(OC(=O)CC(C)C)cc1	inactive
NC(=O)C1CO1 (configuration not stated)	inactive
CC(=O)C=CC1C(C)=CCC(C)C1(C)C (configuration not stated)	inactive
ON(Cc1ccccc1)Cc1ccccc1	inactive
CC(=O)OCc1ccco1	inactive
COC=O	inactive
CC(=O)CC(N)=O	inactive
O=[N+]([O-])c1ccc(CO)cc1	inactive
